JMJD2A Tudor inh: blocks the human JMJD2A Tudor domain; Potency, µM (highest dose often 114 µM), for the others: at the top dose activity change, negative = inhibition, hits mostly inhibitors; O75164; 4.4% of 390,000 active; AlphaScreen JMJD2A-Tudor / H3K4me3 peptide binding; AID 504339; also: % is scaled to controls: 0 for no effect and ±100 for the full control effect; nearly all actives have a fitted effect of over 50% in size
G9a block: inhibitors of human histone lysine methyltransferase G9a; Q96KQ7; 8.8% of 350,000 active; G9a H3K9 monomethylation, AlphaScreen, 2 h; Potency, µM (highest dose often 102 µM), inactives show top-dose activity, negative = inhibition, usual class: inhibitors; AID 504332; also: % is scaled to controls: 0 for no effect and ±100 for the full control effect; nearly all actives have a fitted effect of over 75% in size
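Quantitative HTS format: methyltransferase activity on a biotin-tagged H3K9 peptide is measured by AlphaScreen, using a rabbit anti-monomethyl-H3K9 antibody with streptavidin donor and anti-IgG acceptor beads. Final levels are 20 nM enzyme, 500 nM peptide, 20 uM SAM; 2 h RT.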
HP1b binding inh: inhibitors of HP1-beta chromodomain binding to methylated histone tails | P83916 | AlphaScreen HP1-beta / biotin-H3K9me3 peptide binding | Potency, µM (doses to about 114 µM), inactives show at the highest dose activity change, negative = inhibition, usual class: inhibitors | 0.56% of 390,000 active | AID 540317; also: nearly all actives have a fitted effect of over 70% in size
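Compound inhibition of the preformed complex between 50 nM HP1-beta and 50 nM biotinylated H3K9me3 peptide was read by AlphaScreen. Buffer was PBS pH 7.4 with 0.01% Tween-20. Incubations ran 30 min at room temperature, with 10 ug/mL donor/acceptor beads.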
BAZ2B block: inhibitors of human BAZ2B bromodomain; AlphaScreen BAZ2B-H3K14Ac peptide displacement; Q9UIF8; Potency, µM (series often up to 114 µM), for the others: top-dose activity change, negative = inhibition, most hits filed as inhibitors; 4.4% of 360,000 active; also: % is scaled to controls: 0 for no effect and ±100 for the full control effect; nearly all actives have a fitted effect of over 60% in size
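Multi-concentration screen (max 110 uM) measuring displacement of acetylated histone H3 peptide from BAZ2B by AlphaScreen, using 50 nM protein, 50 nM peptide and 10 ug/mL streptavidin donor plus Ni-chelate acceptor beads.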
GLS inhibitor: blocks human kidney-isoform glutaminase activity | O94925 | GLS enzymatic activity, qHTS titration | Potency, µM (top dose mostly 45.5 µM), for inactives: top-dose activity change, negative = inhibition, most hits filed as inhibitors | 0.21% of 410,000 active | AID 624170; also: % is scaled to controls: 0 for no effect and ±100 for the full control effect
Target sequence (O94925 whole entry, looked up, canonical isoform): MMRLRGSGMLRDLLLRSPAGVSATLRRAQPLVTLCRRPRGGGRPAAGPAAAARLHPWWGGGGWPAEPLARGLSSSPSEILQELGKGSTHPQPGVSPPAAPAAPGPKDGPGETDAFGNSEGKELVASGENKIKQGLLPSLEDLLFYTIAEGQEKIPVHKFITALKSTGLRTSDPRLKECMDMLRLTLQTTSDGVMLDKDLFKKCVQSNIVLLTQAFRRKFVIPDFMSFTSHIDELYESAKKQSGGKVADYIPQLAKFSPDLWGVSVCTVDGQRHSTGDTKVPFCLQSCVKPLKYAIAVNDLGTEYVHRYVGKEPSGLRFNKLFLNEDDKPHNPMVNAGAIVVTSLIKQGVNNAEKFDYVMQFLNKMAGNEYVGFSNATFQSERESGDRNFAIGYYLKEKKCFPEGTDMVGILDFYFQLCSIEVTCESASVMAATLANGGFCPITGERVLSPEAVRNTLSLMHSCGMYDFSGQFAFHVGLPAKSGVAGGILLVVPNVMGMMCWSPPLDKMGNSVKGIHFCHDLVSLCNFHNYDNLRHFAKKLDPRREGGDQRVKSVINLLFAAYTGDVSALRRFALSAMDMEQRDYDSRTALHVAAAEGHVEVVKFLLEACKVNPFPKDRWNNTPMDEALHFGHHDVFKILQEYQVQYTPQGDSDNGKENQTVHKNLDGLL
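Assay buffer: 45 mM KH2PO4 pH 8.2, 0.02% Tween-20. hKGA acts on L-glutamine (1 mM solution added); product glutamate is reported by an oxidase/peroxidase Amplex Red coupling, with fluorescence taken at baseline and 30 min.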
Active calls of the source: *; u = inconclusive; x = no result shown; ! = not active in a repeat; [ ] = remark or other dose. A selection: hits, their analogues and other compounds. The true share with any hit is near 10%. Calls follow the shape of the dose curve; as a rule, active = well fitted curve in the direction sought with a large enough effect; inconclusive = small, poorly fitted or top-dose-only effect, or another doubt; inactive = no such curve, though single readings can be large; an effect the other way counts as inactive or inconclusive. Potency is read from the fitted curve at half-maximal effect.

SMILES	JMJD2A Tudor inh	G9a block	HP1b binding inh	BAZ2B block	GLS inhibitor
CC(=O)OC1CC[C@]2(C)C(CC(OC(C)=O)[C@@]3(C)C4=CC(=O)OC(c5ccoc5)[C@]4(C)CCC23)C1(C)C (some centres undefined)	x	-3%[2.33 µM]	x	x	x
c1ccc(Cc2nnc3sc(-c4ccc5c(c4)OCCO5)nn23)cc1	-4%	10µM*	30%	3%	-17%
CCOC(=O)c1c(-c2ccccc2)csc1NC(=O)C(C)NCCCN1CCOCC1 (centres undefined)	50µM*	11µM*	u	40µM*	25%
NC1(C(=O)O)CCCCC1	x	1.9µM*!	x	x	x
CCCn1c(SCC(=O)NCc2ccc(F)cc2)n[nH]c1=O	45µM*	2%	-14%	-13%	2%
CC(C)CN(C(=O)C1=COCCO1)c1c(N)n(Cc2ccccc2)c(=O)[nH]c1=O	x	x	x	x	-1%
COCCCNC(=S)N/N=C/c1ccc(N(C)C)cc1Cl	5%	8%	23%	-3%	0%
Cc1ccc(NS(=O)(=O)c2cc3c(cc2-c2ccccc2)NC(=O)CO3)cc1C	-29%	x	x	x	x
CCOC(=O)c1[nH]c(=S)n(Cc2ccccc2)c1C(=O)OCC	3.2µM*	x	u	x	u
N#Cc1nc(COc2ccccc2F)oc1NCCCn1ccnc1	u	32µM*	31%	u	11%
COC1=CC(=O)[C@@]2([C@@H]1O)[C@@H](Cl)C[C@]13C(OC)=C(OC)C(=O)C[C@]21CCN3C	-9%	x	30%	x	10%
COc1ccc(NC(=S)c2ccc(N(C)C)cc2)cc1	-11%	25µM*	u	-26%	7%
Cc1noc(C)c1-c1ccc2ncnc(NCCN3CCOCC3)c2c1	x	-41%[0.501 µM]	x	x	x
COc1ccc(C(C(=O)NC2CCCC2)N(C(=O)c2snc(C(N)=O)c2N)c2cccc(O)c2)cc1 (centres undefined)	u	71µM*	-26%	u	0%
O=C(/C=C/c1ccco1)Nc1ccc(-c2nc3ccccc3[nH]2)cc1	-3%	40µM*	6%	u	-1%
Cc1ccc(NC2=C(CC(=O)O)C(c3ccc(F)cc3)N(c3ccc(C)cc3)C2=O)cc1 (centres undefined)	-15%	-35%[59 µM]	21%	-22%	2%
O=C(Nc1ccon1)c1ccc(N2CCCCC2)c([N+](=O)[O-])c1	u	-45%	-32%	u	-5%
COc1cc(NC(=O)c2c(-c3ccc(C)cc3)nnc3ccccc23)cc(OC)c1OC	-3%	11%[59 µM]	20%	-1%	6%
O=C1NC(c2ccccc2)N=C2Oc3ccccc3C=C12 (centres undefined)	-3%	x	30%	x	-3%
O=C(NCc1ccccc1Cl)c1ccc2c(=O)n(CCCN3CCCC3=O)c(=S)[nH]c2c1	-10%	-11%[59 µM]	22%	4%	-9%
COc1ccc(OCC(=O)N2CCc3c([nH]c4ccccc34)C2c2ccccn2)cc1 (centres undefined)	56µM*	u	-13%	u	3%
O=C(NCC1CCN(c2ccc(S(=O)(=O)N3CCOCC3)cc2)CC1)c1cccc(Cl)c1	-17%	-18%	11%	56µM*	14%
Cc1oc(-c2ccc(Cl)cc2)cc1C(=O)O	-18%	x	8%	-12%	-13%
CC(=O)c1cccc(NC(=O)CCc2c(C)nc3nc(CN)nn3c2C)c1	u	16µM*	21%	50µM*	4%
c1nc(NCC2CCCO2)c2ccc(-c3ccc4c(c3)OCO4)cc2n1 (centres undefined)	79µM*	x	x	x	x
SMILES	JMJD2A Tudor inh	G9a block	HP1b binding inh	BAZ2B block	GLS inhibitor
Cc1ccc(-n2nc(C)c3c2OC(N)=C(C#N)C3c2ccco2)cc1 (centres undefined)	56µM*	u	45µM*	18µM*	24%
COc1ccc(CCNCC(=O)N2C(C)CCCC2C)cc1OC (centres undefined)	0.79µM*	-10%	u	79µM*	3%
O=C(CSc1nc(O)cc(=O)n1-c1ccc(Cl)c(Cl)c1)Nc1ccc(Cl)cc1Cl	-23%	10%	9%	-17%	1%
COc1ccccc1NC(=O)C1CCN(C(=O)c2sc3nc[nH]c(=O)c3c2C)CC1	-7%	23%[59 µM]	24%[57 µM]	8%	-7%
Cc1ccc(C)c(NC(=O)CN2C(=O)C3CC=CCC3C2=O)c1 (centres undefined)	x	x	x	x	0%
CCOc1ccc2nc(SC3CC(=O)N(c4cccc(OC)c4)C3=O)sc2c1 (centres undefined)	-28%	10µM*	39%	3%	1%
CC(C)(C)c1ccc(C(=O)NCCOc2ccccc2)cc1	-14%	x	24%	u	6%
c1ccc(-c2nc3ccccc3[nH]2)cc1	-8%	-3%[12.7 µM]	35%	3%	11%
COC(=O)c1ccc(-n2nnc(-c3nc(-c4ccc5c(c4)OCO5)no3)c2C)cc1	u	-1%[59 µM]	13%	-2%	2%
Cc1ccc2c(c1)c1c(c(=O)n(-c3cccc(Cl)c3)c(=O)n1CC(=O)Nc1c(C)cccc1C)n2C	-13%	10%[59 µM]	-4%	-13%	1%
CC(=O)c1ccc(S(=O)(=O)N2CCN(C(=O)c3ccc(N)c([N+](=O)[O-])c3)CC2)cc1	-30%	40%[12.7 µM]	24%	4%	0%
Cc1nn(Cc2ccccc2)c2c1C(c1cccnc1)C(C#N)=C(N)O2 (centres undefined)	-7%	50µM*	26%	0%	4%
NC[C@@H]1O[C@@H](O[C@H]2[C@H](O)[C@H](O[C@@H]3O[C@H](CO)[C@@H](O)[C@H](N)[C@@H]3O)[C@@H](N)C[C@H]2N)[C@H](N)C[C@@H]1O	x	31%[21.5 µM]	x	x	-4%[20 µM]
Cc1ccc2c(CN3CCN(c4ccccc4)CC3)cc(=O)oc2c1	x	x	x	x	25%
Cc1cc(S(=O)(=O)N2CCN(c3ccccc3F)CC2)ccc1-n1cnnn1	-13%	50µM*	27%	u	-5%
O=C(NCc1cccnc1)c1ccc(Cl)c(S(=O)(=O)Nc2ccccc2C(=O)NCc2cccnc2)c1	-11%	45µM*	36%	u	-1%
Cc1ccc(NC(=S)Nc2cc(C(=O)O)ccc2N2CC3CC(C2)c2cccc(=O)n2C3)cc1C (centres undefined)	-11%	40µM*	-4%	-19%	30%
Cc1cc(C)c2sc(N(CCN(C)C)C(=O)CCS(=O)(=O)c3ccccc3)nc2c1	u	40µM*	6%	-28%	-13%
CCOC(=O)N1CCC(=NNc2ccc(S(=O)(=O)N3CCOCC3)cc2[N+](=O)[O-])CC1	-16%	-6%[59 µM]	u	-36%	6%
CCN(CC(=O)Nc1c(C(=O)OC)[nH]c2ccc(Cl)cc12)c1ccc2c(c1)OCO2	56µM*	28µM*	u	40µM*	29%
O=C(NN=C1CCC(=NNC(=O)c2ccccn2)CC1)c1ccccn1	22µM*	x	33%	7.9µM*	3%
COc1ccc(NS(=O)(=O)c2cccc3nonc23)c(OC)c1	-25%	40µM*	-13%	u	-3%
O=[N+]([O-])c1ccc(Nc2nc(NCCO)nc(N3CCCC3)n2)cc1	-6%	45µM*	20%	3%	-3%

Screening data: PubChem, National Center for Advancing Translational Sciences (NCATS)
